Inconclusive results are not listed. Values without a mark were called inactive. The source made the active and inactive calls. Calls come from the whole dose curve; as a rule, active = well fitted cell-killing curve with a large enough effect; inconclusive = small, poorly fitted or top-dose-only effect, or effect the other way; inactive = no such curve, though single readings can be large or run the other way. *1 amine or outer side, *2 acyl side, *3 side chain or, on linkers, in order; H or OH if unused. Where a SMILES comes first, the peptide text is derived from it. Bridges are numbered along the chain shown (N, C = ends). Roman numbers before positions name the chains, in order. [ ]: non-standard residue; d: D form. Actinocin(9to1) = Cc1c2oc3c(C)ccc(C(=O)[*:1])c3nc-2c(C(=O)[*:2])c(N)c1=O; NMeV = CN[C@H](C(=O)O)C(C)C; Sar = CNCC(=O)O
% is set by controls: 0 for no effect and ±100 for the full control effect; potency is the fitted concentration of half-maximal effect.

The test has as its system HeLa. Put plainly: Confirmatory qHTS for gynecologic anti-cancer compounds from libraries of approved drugs and bioactive compounds. Note: nearly all actives have a fitted effect of over 55% in size. Particulars: gynecologic cancer cell panel viability, ATPlite luminescence, 48 h; series mostly up to 57.6 µM; activity change, negative = viability loss: at the top concentration. From the text:
National Center for Advancing Translational Sciences [NCATS] Assay Overview: Chemotherapeutic drug responses vary from cancer to cancer and from patient to patient. These variations could be caused by a number of factors including patient genomic background, tumor mutations, tumor heterogeneity, and aspects of drug treatment. Chemotherapeutic drug resistance is also a common issue and can lead to ineffective treatment and patient death. Here we have profiled the cell killing effects of thousands of compounds to characterize the responses in three gynecological cancers, identify cancer-selective compounds, and understand the diversity of responses to these compounds from pan-cancer suppressors to single cell line selective compounds. In this assay, we screened a 7,914 compound drug library that included approved drug and bioactive compounds in six ovarian, three cervical, and two placental cancer cell lines using the ATPlite assay for cell viability. ATPlite is a luminescence based assay reliant on the conversion of a luciferase substrate to light in the presence of ATP. As a cytotoxic compound will suppress growth and decrease the number of cells, the concentration of ATP will decrease, and less light signal will be detected in the well. Hits were selected from the primary screen for follow-up confirmation. For the confirmation screens, the ovarian cancer cell lines included CAOV-3, SK-OV-3, SW 626, ES-2, PA-1, and TOV-21G. The cervical cancer cell lines included HeLa, Ca Ski, and C-33 A. The placental cancer cell lines included JEG-3 and JAR. HEK 293T cells were used as the control cell line to determine the selectivity index. The ATPlite assay was used to determine the IC50 values.
Assay Protocol Summary: 1,000 cells in 4 uL of media were dispensed into white, solid bottom 1536-well plates using a Multidrop Combi (Thermo Scientific). The Assay plates were incubated for 16 hours at 37 C with 5% CO2 in assay plates, followed by the addition of 23 nL of DMSO or drug dissolved in DMSO. . Each compound was assayed in 11 concentrations (1:3 dilution) from 57.5 uM to 0.977 nM, using the automated Wako 1536 Pin Tool workstation and incubated at 37 C with 5% CO2 48 hours. 4 uL of ATPlite, the ATP monitoring reagent, was then added to the each well of the assay plates using the Multidrop Combi reagent dispenser followed by incubation for 15 minutes at room temperature. The resulting luminescence was measured using the ViewLux plate reader.
On the technique in general: In qHTS, concentration-response curves come from the screen itself.
Take `COc1ccc(OC)c(-c2nnc3ccc(-c4ccc(OC)c(O[C@@H]5CCOC5)c4)nn23)c1`: the Potency is 5.44 µM (active).
As for `O=C(c1ccc(F)c(F)c1Nc1ccc(I)cc1F)N1CC(O)([C@@H]2CCCCN2)C1`, the Potency was 21.7 µM (active).
On to `CCN1CCN(Cc2ccc(-c3cc4c(NC(C)c5ccccc5)ncnc4[nH]3)cc2)CC1` (stereo not given), for which the Potency is 30.6 µM (active).
On the same count and under the same terms, then `CN1CCN(c2ccc(OC(F)(F)F)c(Nc3ncc4c(n3)-c3c(c(C(N)=O)nn3CCO)CC4)c2)CC1`, with 0.0611 µM (active).
As to `CNCc1ccc(-c2[nH]c3cc(F)cc4c3c2CCNC4=O)cc1`, the “activity change, negative = viability loss” value was -7.25%.
For the compound `Oc1cn2c(n1)Nc1ccc(Cl)c(Cl)c1C2`, the Potency was 0.0106 µM (active).
Consider `CN(c1nccc(=O)[nH]1)C1CCN(c2nc3ccccc3n2Cc2ccc(F)cc2)CC1`, for which the “activity change, negative = viability loss” value is -16.7%.
Take `O=C(O)c1ccc(Nc2ncc3c(n2)-c2ccc(Cl)cc2C(c2c(F)cccc2F)=NC3)cc1`: the Potency was 7.69 µM (active).
Consider `CCn1c(-c2nonc2N)nc2c(C#CC(C)(C)O)ncc(OCC3CCCNC3)c21` (stereo not given), for which the Potency was 21.7 µM (active).
As for `COc1cc2nccc(Oc3ccc(NC(=O)C4(C(=O)Nc5ccc(F)cc5)CC4)cc3)c2cc1OC`, the Potency is 13.7 µM (active).
In the case of `CCCCN(CCCC)CC(O)c1cc(Cl)cc2c1-c1ccc(Cl)cc1/C2=C/c1ccc(Cl)cc1` (stereo not given), the “activity change, negative = viability loss” value was -17.5%.
Take `Cn1cnc([N+](=O)[O-])c1Sc1ncnc2nc[nH]c12`: the Potency was 4.85 µM (active).
As for `O=C(/C=C/c1cccc(S(=O)(=O)Nc2ccccc2)c1)NO`, the Potency is 5.3 µM (active).
Take `OCc1ccc(-c2ccc(-c3ccc(CO)s3)o2)s1`: the “activity change, negative = viability loss” value was 0.688% [at 19.5 µM].
Consider `CN1CCN(CCOc2cc(OC3CCOCC3)c3c(Nc4c(Cl)ccc5c4OCO5)ncnc3c2)CC1`, for which the “activity change, negative = viability loss” value was 1.73%.
On to `CNC(=O)c1ccccc1Nc1nc(Nc2ccc(N3CCOCC3)cc2OC)ncc1Cl`, for which the Potency was 0.769 µM (active).
With `NC(=O)c1cccc2cn(-c3ccc([C@@H]4CCCNC4)cc3)nc12`, the “activity change, negative = viability loss” value was -7.4%.
On to `O=C(CCCCCCC(=O)Nc1ccccc1)NO`, for which the Potency was 3.43 µM (active).
As for `Nc1ccccc1NC(=O)c1ccc(CNc2nccc(-c3cccnc3)n2)cc1`, the Potency is 1.53 µM (active).
In the case of `COc1cc(Nc2c(C#N)cnc3cc(OCCCN4CCN(C)CC4)c(OC)cc23)c(Cl)cc1Cl`, the Potency is 27.3 µM (active).
With `CC(=O)NCC(=O)N1C2CCC1c1cc(Nc3ncc(C(F)(F)F)c(NC4CCC4)n3)ccc12` (stereo not given), the Potency is 1.09 µM (active).
Consider `O=C(Nc1cn[nH]c1-c1nc2ccc(CN3CCOCC3)cc2[nH]1)NC1CC1`, for which the Potency was 0.0432 µM (active).
`CC(Oc1cc(-n2cnc3ccc(CN4CCN(C)CC4)cc32)sc1C(N)=O)c1ccccc1C(F)(F)F` (stereo not given): the Potency was 2.43 µM (active).
For the compound `CCN(CC)CCOc1ccc(/C(=C(\Cl)c2ccccc2)c2ccccc2)cc1`, the Potency was 79.4 µM (active).
On to `CC[C@@]1(O)C(=O)OCc2c1cc1n(c2=O)Cc2cc3c(CN(C)C)c(O)ccc3nc2-1`, for which the Potency was 8.63 µM (active).
As for `Nc1ncnc2c1ncn2[C@@H]1O[C@H](CO)C[C@H]1O`, the “activity change, negative = viability loss” value was 2.12%.
For the compound `COc1cc2c(NC3CCN(C(C)C)CC3)nc(C3CCCCC3)nc2cc1OCCCN1CCCC1`, the Potency was 15.3 µM (active).
As to `Cc1cnc(Nc2ccc(F)cc2Cl)nc1-c1c[nH]c(C(=O)NC(CO)c2cccc(Cl)c2)c1` (stereo not given), the Potency is 9.68 µM (active).
Turning to `CCc1cccc(CC)c1NC(=O)N1Cc2[nH]nc(NC(=O)c3ccc(N4CCN(C)CC4)cc3)c2C1`, the Potency is 1.53 µM (active).
On the same count and under the same terms, as for `COc1c(C)c2c(c(O)c1C/C=C(\C)CCC(=O)OCCN1CCOCC1)C(=O)OC2`, the figure is 2.43 µM (active).
As for `CN(Cc1cnc2nc(N)nc(N)c2n1)c1ccc(C(=O)N[C@@H](CCC(=O)O)C(=O)O)cc1`, the “activity change, negative = viability loss” value was 28.4%.
On to `CN(C)CC/C=C1\c2ccccc2COc2ccccc21`, for which the “activity change, negative = viability loss” value was -17.2%.
As to `O=c1c(-c2ccc(O)cc2)coc2cc(O)cc(O)c12`, the Potency is 12.2 µM (active).
Turning to `CCc1nc(C(N)=O)c(Nc2ccc(N3CCC(N4CCN(C)CC4)CC3)c(OC)c2)nc1NC1CCOCC1`, the Potency is 3 µM (active).
For the compound `OC[C@H]1O[C@@H](n2cnc3c(=S)nc[nH]c32)[C@H](O)[C@@H]1O`, the Potency was 4.32 µM (active).
For the compound `CCN[C@H]1C[C@H](C)S(=O)(=O)c2sc(S(N)(=O)=O)cc21`, the “activity change, negative = viability loss” value is -6.16%.
On to `COc1ccc(CCC(=O)c2c(O)cc(O[C@@H]3O[C@H](CO)[C@@H](O)[C@H](O)[C@H]3O[C@@H]3O[C@@H](C)[C@H](O)[C@@H](O)[C@H]3O)cc2O)cc1O`, for which the “activity change, negative = viability loss” value is 3.93%.
Turning to `Cc1c(NC(=O)OCC2COCCN2)cn2ncnc(Nc3ccc4c(cnn4Cc4cccc(F)c4)c3)c12` (stereo not given), the Potency was 34.3 µM (active).
In the case of `Cc1c2oc3c(C)ccc(C(=O)N[C@@H]4C(=O)N[C@H](C(C)C)C(=O)N5CCC[C@H]5C(=O)N(C)CC(=O)N(C)[C@@H](C(C)C)C(=O)O[C@@H]4C)c3nc-2c(C(=O)N[C@@H]2C(=O)N[C@H](C(C)C)C(=O)N3CCC[C@H]3C(=O)N(C)CC(=O)N(C)[C@@H](C(C)C)C(=O)O[C@@H]2C)c(N)c1=O` (I: T[dV]P[Sar][NMeV] / II: T[dV]P[Sar][NMeV]; ester I:1-I:C, II:1-II:C; linker I:N-II:N via Actinocin(9to1)), the Potency is 0.863 µM (active).
`COC(=O)c1ccc2c(C(=Nc3ccc(N(C)C(=O)CN4CCN(C)CC4)cc3)c3ccccc3)c(O)[nH]c2c1`: the Potency was 24.3 µM (active).

(Values after PubChem BioAssay AID1345085 (National Center for Advancing Translational Sciences (NCATS), 2018).)
